The record followed here is PubChem BioAssay (NCATS).

The structures appear in SMILES notation. Several values for one entry are separate records, joined by “and”; a condition that tells them apart may be missing. Equal entries are not always repeated. Inconclusive results are not listed. Some structures have more than one record in an assay (separate samples or runs), and their calls can disagree. Activity calls are given as the source filed them. Unless noted, calls follow the shape of the dose curve; as a rule, active = well fitted curve in the direction sought with a large enough effect; inconclusive = small, poorly fitted or top-dose-only effect, or another doubt; inactive = no such curve, though single readings can be large; an effect the other way counts as inactive or inconclusive.

The nature of experiment [1]: Primary qHTS for small molecule stabilizers of the endoplasmic reticulum resident proteome: Secreted ER Calcium Modulated Protein (SERCaMP) assay (AID 1508630). Also: % is scaled to controls: 0 for no effect and ±100 for the full control effect. In a few lines: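 GLuc-SERCaMP-expressing SH-SY5Y cells, pretreated 16 h with compound, are challenged with thapsigargin to empty ER calcium stores; after 4 h, coelenterazine is added directly to the medium and luminescence is imaged.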
Background: Quantitative high-throughput screening tests each substance at several concentrations.

The nature of experiment [2]: Primary qHTS for inhibitors of nuclear receptor binding SET domain protein 2 (NSD2) in an isogenic RCH-ACV NSD2 p.E1099K mutant (9B) (AID 1645876). Also: nearly all actives have a fitted effect of over 70% in size. Also: potency is read from the fitted curve at half-maximal effect.
Experiment [3] is described as follows: Primary qHTS for inhibitors of nuclear receptor binding SET domain protein 2 (NSD2) in an RCH-ACV wild type WT cells (2C) (AID 1645877). Also: nearly all actives have a fitted effect of over 70% in size. Also: potency is read from the fitted curve at half-maximal effect.
Experiment [4] in a line: A High-Content qHTS Against Drug Library for the Identification of Small Molecules that Inhibit DYT1 Early Onset Primary Dystonia-Associated Cell Pathology (AID 1645839; calls by dose curve). In a few lines: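 In this high-content image screen, delE TorsinA mislocalization in inducible Flp-In 293 cells is scored as %pathology, with cell count serving as the counterscreen. Compound exposure lasts 48 h under tetracycline induction in reduced-serum medium.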

Another experiment deals with Papain (Carica papaya) (UniProt P00784). Briefly: Primary qHTS assay for inhibitors of the protease papain (AID 1645873).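 Also: papain turnover of Z-FR-AMC read as the AMC fluorescence gain over 10 min.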 Also: potency is read from the fitted curve at half-maximal effect. As to activity change, negative = inhibition: % is scaled to controls: 0 for no effect and ±100 for the full control effect.
In experiment [5] the target is Cytochrome P450 2C9 (Homo sapiens) (UniProt P11712). Briefly: Cytochrome P450 family 2 subfamily C member 9 (CYP2C9) small molecule antagonists: luciferase biochemical (cell-free) qHTS assay (AID 1645842; active = well fitted curve in the direction sought with a large enough effect in the repeat runs; an effect the other way counts as inactive or inconclusive; also: nearly all actives have a fitted effect of over 55% in size; also: potency is read from the fitted curve at half-maximal effect; as to activity change, negative = inhibition: % is scaled to controls: 0 for no effect and ±100 for the full control effect). In a few lines:
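Luminescence, after 20 min with luciferin detection reagent, reflected CYP2C9 turnover during a 1 h NADPH-driven reaction at 37C. Enzyme-substrate mix contained 0.4% bovine serum albumin and was preincubated with compound 10 min at room temperature.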

Experiment [6] in a line: NCATS anti-infectives library activity on HEK293 viability as a counter-qHTS vs the C. elegans viability qHTS (AID 1745854).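 Also: HEK293 cells exposed to compounds for 24 hr before the viability read; % is scaled to controls: 0 for no effect and ±100 for the full control effect.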 In a few lines: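 Cytotoxicity in human HEK293 cells is measured by ATP-dependent CellTiter-Glo luminescence following a 24 hr incubation with titrated library compounds at 37C. Top final concentration is 41.7 uM.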
Experiment [7] deals with N-terminal Xaa-Pro-Lys N-methyltransferase 1 (Homo sapiens) (UniProt Q9BV86). The experiment can be described thus: Confirmatory qHTS for Inhibitors of N-terminal methyltransferase 1 (NTMT1): MTaseGlo Assay (AID 1645874). Also: potency is read from the fitted curve at half-maximal effect; nearly all actives have a fitted effect of over 65% in size. The gist of the method: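 Compounds are incubated with 125 nM NTMT1 and 100 uM SAM for 15 min before the SPKRIA peptide (1 uM) starts a 30 min room-temperature methylation. SAH is measured by coupled luciferase luminescence and curves fitted to a Hill equation.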

Experiment [8] addresses Catechol O-methyltransferase (Homo sapiens) (UniProt P21964). The experiment can be described thus: Confirmatory Screen for Target Class Profiling of Small Molecule Inhibitors of Methyltransferases (AID 1745852; calls by dose curve; also: potency is read from the fitted curve at half-maximal effect). Conditions: MTase-Glo luminescence, SAH detection, recombinant enzyme; measured here: COMT max response; stronger effect = lower value.
The target in experiment [9] is Guanidinoacetate N-methyltransferase (Homo sapiens) (UniProt Q14353). Described as above. Conditions: MTase-Glo luminescence, SAH detection, recombinant enzyme; activity change, negative = inhibition: at 57.3 µM (top of the series).
The target of experiment [10] is Nicotinamide N-methyltransferase (Homo sapiens) (UniProt P40261). The experiment is described as above. Conditions: MTase-Glo luminescence, SAH detection, recombinant enzyme; measured here: NNMT max response; stronger effect = lower value.
For experiment [11], the target named is Phenylethanolamine N-methyltransferase (Homo sapiens) (UniProt P11086). Described as above. Conditions: MTase-Glo luminescence, SAH detection, recombinant enzyme; measured here: PNMT max response; stronger effect = lower value.
Experiment [12] concerns the target Cytochrome P450 2D6 (Homo sapiens) (UniProt P10635). Briefly: Cytochrome P450 family 2 subfamily D member 6 (CYP2D6) small molecule antagonists: luciferase biochemical (cell-free) qHTS assay (AID 1645840; active = well fitted curve in the direction sought with a large enough effect in the repeat runs; an effect the other way counts as inactive or inconclusive; also: nearly all actives have a fitted effect of over 55% in size; also: potency is read from the fitted curve at half-maximal effect). The gist of the method: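 P450-Glo luminescent screen: recombinant CYP2D6 enzyme–proluciferin substrate mix preincubated with compound 10 min at room temperature, then NADPH regeneration added for 1 h at room temperature. Detection reagent added for 20 min; luciferin light read as relative luminescence units.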

Chain of Papain (Carica papaya) (P00784 whole entry, looked up): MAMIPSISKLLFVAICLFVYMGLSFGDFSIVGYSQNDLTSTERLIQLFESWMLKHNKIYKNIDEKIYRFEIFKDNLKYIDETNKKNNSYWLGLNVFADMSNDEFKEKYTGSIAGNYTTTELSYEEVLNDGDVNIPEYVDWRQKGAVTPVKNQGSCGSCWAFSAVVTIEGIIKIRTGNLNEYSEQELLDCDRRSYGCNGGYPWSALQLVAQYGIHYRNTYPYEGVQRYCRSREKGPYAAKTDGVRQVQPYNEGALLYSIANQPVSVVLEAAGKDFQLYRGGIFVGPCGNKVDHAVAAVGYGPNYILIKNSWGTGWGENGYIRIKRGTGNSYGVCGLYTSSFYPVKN
Chain of Cytochrome P450 2D6 (Homo sapiens) (P10635 whole entry, looked up): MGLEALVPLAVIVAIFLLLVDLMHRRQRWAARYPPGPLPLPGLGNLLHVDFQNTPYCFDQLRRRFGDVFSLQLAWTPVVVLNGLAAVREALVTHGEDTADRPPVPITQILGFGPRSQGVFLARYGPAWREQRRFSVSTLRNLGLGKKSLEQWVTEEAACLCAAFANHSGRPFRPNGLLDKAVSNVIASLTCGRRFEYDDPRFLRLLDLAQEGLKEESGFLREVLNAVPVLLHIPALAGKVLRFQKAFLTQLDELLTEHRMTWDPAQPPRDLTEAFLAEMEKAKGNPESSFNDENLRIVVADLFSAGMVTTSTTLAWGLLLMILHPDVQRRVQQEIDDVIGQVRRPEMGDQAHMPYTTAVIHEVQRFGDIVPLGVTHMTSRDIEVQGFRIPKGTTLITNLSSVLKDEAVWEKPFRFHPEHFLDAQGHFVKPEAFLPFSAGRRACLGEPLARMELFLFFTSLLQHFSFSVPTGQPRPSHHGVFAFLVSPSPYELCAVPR
Chain of Cytochrome P450 2C9 (Homo sapiens) (P11712 whole entry, looked up): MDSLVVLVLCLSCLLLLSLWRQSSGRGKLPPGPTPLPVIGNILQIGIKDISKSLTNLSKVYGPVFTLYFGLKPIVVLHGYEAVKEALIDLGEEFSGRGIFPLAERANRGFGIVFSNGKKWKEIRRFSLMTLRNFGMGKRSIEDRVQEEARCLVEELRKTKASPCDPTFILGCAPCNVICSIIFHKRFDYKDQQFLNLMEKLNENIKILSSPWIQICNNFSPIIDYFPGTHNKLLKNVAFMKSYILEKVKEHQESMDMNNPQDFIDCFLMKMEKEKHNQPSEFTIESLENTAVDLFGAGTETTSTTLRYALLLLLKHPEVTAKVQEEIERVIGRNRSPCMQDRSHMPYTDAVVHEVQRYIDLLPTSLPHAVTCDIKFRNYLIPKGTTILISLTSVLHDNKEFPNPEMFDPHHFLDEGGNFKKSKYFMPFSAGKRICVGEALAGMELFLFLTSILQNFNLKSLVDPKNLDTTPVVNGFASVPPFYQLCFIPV
Chain of Catechol O-methyltransferase (Homo sapiens) (P21964 whole entry, looked up): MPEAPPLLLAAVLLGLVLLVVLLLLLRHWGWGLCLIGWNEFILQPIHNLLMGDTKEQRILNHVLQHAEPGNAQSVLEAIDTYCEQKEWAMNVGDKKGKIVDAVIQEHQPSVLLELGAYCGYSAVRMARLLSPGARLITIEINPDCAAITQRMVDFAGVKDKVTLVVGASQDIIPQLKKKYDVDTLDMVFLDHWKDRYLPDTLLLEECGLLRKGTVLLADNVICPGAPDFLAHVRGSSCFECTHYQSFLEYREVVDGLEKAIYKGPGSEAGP
Chain of Nicotinamide N-methyltransferase (Homo sapiens) (P40261 whole entry, looked up): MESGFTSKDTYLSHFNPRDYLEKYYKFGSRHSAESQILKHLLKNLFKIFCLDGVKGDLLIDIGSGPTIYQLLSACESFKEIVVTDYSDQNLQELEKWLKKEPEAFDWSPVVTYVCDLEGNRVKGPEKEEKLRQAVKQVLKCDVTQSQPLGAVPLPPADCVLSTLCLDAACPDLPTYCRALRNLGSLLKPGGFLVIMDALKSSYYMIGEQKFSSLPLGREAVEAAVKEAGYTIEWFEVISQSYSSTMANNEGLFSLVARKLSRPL
Chain of Phenylethanolamine N-methyltransferase (Homo sapiens) (P11086 whole entry, looked up): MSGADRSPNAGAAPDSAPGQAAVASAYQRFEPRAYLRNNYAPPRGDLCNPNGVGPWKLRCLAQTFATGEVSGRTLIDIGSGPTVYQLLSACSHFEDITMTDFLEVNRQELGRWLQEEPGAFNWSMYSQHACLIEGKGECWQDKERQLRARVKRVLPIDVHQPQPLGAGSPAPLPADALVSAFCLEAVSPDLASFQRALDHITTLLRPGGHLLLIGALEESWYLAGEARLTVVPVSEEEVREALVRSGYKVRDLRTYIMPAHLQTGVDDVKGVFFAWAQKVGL
Chain of N-terminal Xaa-Pro-Lys N-methyltransferase 1 (Homo sapiens) (Q9BV86 whole entry, looked up): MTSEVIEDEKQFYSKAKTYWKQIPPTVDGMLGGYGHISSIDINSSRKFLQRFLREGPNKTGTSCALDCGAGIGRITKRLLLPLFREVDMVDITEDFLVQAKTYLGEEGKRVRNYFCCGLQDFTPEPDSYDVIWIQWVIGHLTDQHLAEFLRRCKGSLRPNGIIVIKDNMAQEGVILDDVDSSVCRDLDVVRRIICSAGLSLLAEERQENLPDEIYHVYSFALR

In the case of `CNC(=O)c1cc(Oc2ccc(NC(=O)Nc3ccc(Cl)c(C(F)(F)F)c3)cc2)ccn1`, the Potency result in [1] was “inactive”. Besides, the Potency in [2] was 9.34 µM (active) and 21.1 µM (active) and 5.15 µM (active); in experiment [3] it was 7.42 µM (active) and 5.15 µM (active).
As to `Cc1cc(NS(=O)(=O)c2ccc(N)cc2)no1`, in experiment [4], the Potency entry was “inactive”.
`CCN1CCCC1CNC(=O)c1cc(S(N)(=O)=O)ccc1OC` (stereo not drawn): the Potency entry (in experiment [1]; with Papain (Carica papaya)) was “inactive” each time.
As for `CC1=C(C(=O)O)N2C(=O)[C@@H](NC(=O)C(N)c3ccccc3)[C@H]2SC1` (stereo partly drawn), the Potency entry (in experiment [1]; with Papain (Carica papaya)) was “inactive” throughout.
As to `Cc1onc(-c2ccccc2Cl)c1C(=O)N[C@@H]1C(=O)N2[C@@H]1SC(C)(C)[C@@H]2C(=O)O`, the Potency result in [1], in experiment [2] and in [3] was “inactive” each time.
`CC(C)NCC(O)c1ccc(NS(C)(=O)=O)cc1` (stereo not drawn): the Potency entry (in experiment [1]; with Papain (Carica papaya); in experiment [2]; in experiment [3]) was “inactive” throughout.
As for `CNCC[C@H](Oc1cccc2ccccc12)c1cccs1`, the Potency result in experiment [1] and in experiment [5] was “inactive” each time. Moreover, the Potency in [2] is 23.7 µM (active).
With `Nc1nc(N)c2nc(CNc3ccc(C(=O)NC(CCC(=O)O)C(=O)O)cc3)cnc2n1` (stereo not drawn), the Potency entry in experiment [1] was “inactive”. Further, the Potency with Papain (Carica papaya) was 3.55 µM (active).
On to `O=C(N[C@H](CO)[C@H](O)c1ccc([N+](=O)[O-])cc1)C(Cl)Cl`, for which the Potency result in [1] and in experiment [6] was “inactive” each time.
Turning to `N[C@@H](Cc1ccc(O)c(O)c1)C(=O)O`, the Potency result (in experiment [1]; with Papain (Carica papaya); in [2]; in experiment [3]) was “inactive” throughout.
Turning to `CCOC(=O)[C@H](CCc1ccccc1)N[C@H]1CCc2ccccc2N(CC(=O)O)C1=O`, the Potency result in experiment [1] and in [2] was “inactive” each time.
As for `Cc1ccc(S(=O)(=O)N[C@@H](Cc2ccccc2)C(=O)CCl)cc1`, the Potency result (in [1]; with Papain (Carica papaya)) was “inactive” throughout. The Potency in [2] is 13.2 µM (active); in experiment [3], 11.8 µM (active).
For the compound `COc1cc2ncnc(Nc3cccc(Cl)c3)c2cc1OC`, the Potency entry (in experiment [1]; in the experiment with Papain (Carica papaya)) was “inactive” in each case. Besides, the Potency in experiment [5] is 8.49 µM (active); in experiment [7], 12.6 µM (active); in experiment [2] it was 11.5 µM (active); in experiment [9], 30.4 µM (active). Moreover, the activity in [8] is -45.8%; in experiment [10], -29.1%; in [11] it was -45.8%.
Regarding `CCCN[C@H]1CCc2nc(N)sc2C1`, the Potency entry in experiment [1] and in experiment [2] was “inactive” in each case.
Take `CC1CC2C3CCC4=CC(=O)C=C[C@]4(C)[C@@]3(F)[C@@H](O)C[C@]2(C)[C@@]1(O)C(=O)CO` (stereo partly drawn): the Potency result (in experiment [1]; in the experiment with Papain (Carica papaya)) was “inactive” in each case.
Turning to `NC(=O)c1ccc2[nH]ccc2c1`, the Potency result (in [1]; with Papain (Carica papaya); in experiment [2]) was “inactive” in each case.
In the case of `CC1(C)[C@H](C(=O)O)N2C(=O)C[C@H]2S1(=O)=O`, the Potency result in experiment [4], in experiment [12], in experiment [2] and in [3] was “inactive” each time.
Consider `CC(C)Cn1cnc2c(N)nc3ccccc3c21`, for which the Potency entry in experiment [1], in experiment [5], in experiment [2] and in experiment [6] was “inactive” in each case.
`Clc1ccccc1CN1CCc2sccc2C1`: the Potency result in experiment [1] and in experiment [6] was “inactive” in each case.
Turning to `NC(=O)c1cccc(N)c1`, the Potency entry in experiment [1], in experiment [2], in experiment [3] and in experiment [6] was “inactive” each time.
`O=C(O)c1cc(=O)[nH]c(=O)[nH]1`: the Potency result in experiment [12], in experiment [2] and in experiment [3] was “inactive” throughout.
On to `CC[C@H](C)C(=O)O[C@H]1C[C@@H](C)C=C2C=C[C@H](C)[C@H](CC[C@@H]3C[C@@H](O)CC(=O)O3)[C@H]21`, for which the Potency entry in experiment [1] was “inactive”. Moreover, the Potency in experiment [2] is 16.8 µM (active) and 10.5 µM (active); in experiment [3], 8.33 µM (active).
Regarding `O=C(O)CCn1c2c(c3ccccc31)C[C@H](NS(=O)(=O)c1ccc(F)cc1)CC2`, the Potency result in [4] and in [12] was “inactive” each time. Also, in experiment [5], the Potency is 17.4 µM (active).
For `NC1(c2ccc(-c3nc4ccn5c(=O)[nH]nc5c4cc3-c3ccccc3)cc2)CCC1`, the Potency entry in experiment [1] and in [5] was “inactive” in each case. Besides, the Potency was 21.1 nM (active) and 64.9 nM (active) and 166 nM (active) in [2]; 21.1 nM (active) and 81.7 nM (active) and 332 nM (active) in experiment [3]. Also, the activity in experiment [8] is -9.12%; in experiment [10] it was -25.8%; in [11] it was -8.08%. For the same compound, in experiment [9], the activity change, negative = inhibition is -8.7%.
As to `CC(=O)[C@H]1CC[C@H]2[C@@H]3CCC4=CC(=O)CC[C@]4(C)[C@H]3CC[C@]12C`, the Potency result (in experiment [1]; with Papain (Carica papaya)) was “inactive” each time.
As for `C[C@@H]1C[C@H]2[C@@H]3CCC4=CC(=O)C=C[C@]4(C)[C@@]3(Cl)[C@@H](O)C[C@]2(C)[C@@]1(OC(=O)c1ccco1)C(=O)CCl`, the Potency in [12] was 2.45 µM (active); in experiment [5], 4.36 µM (active); in experiment [2] it was 23.7 µM (active); in experiment [3] it was “inactive and 1.2 nM (active)”.
As for `OC(Cn1cncn1)(Cn1cncn1)c1ccc(F)cc1F`, the Potency entry in experiment [4], in [2] and in experiment [3] was “inactive” throughout.
